Measured values as given in PubChem BioAssay.

Tested on: Neuregulin-1 EGF-like domain
Experiment: binders of neuregulin-1 EGF-like domain, primary screen, biochemical, small-molecule microarray, 635 nm fluorescence (AID 1081);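 note: binding of the protein to compounds printed on small-molecule microarray slides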
Conditions: small-molecule microarray binding, higher = more signal

| Compound | composite z-score |
| --- | --- |
| Cc1ccc(S[C@]2(C(=O)NCc3ccccc3)CC(=O)N(Cc3ccccc3)[C@@H]2c2ccc(CO)cc2)cc1 | 1.09 |
| C=C(C(=O)CC[C@H](OC(C)=O)c1ccc(OCCO)cc1)C(C)C | -0.108 |
| Cc1ccc(S[C@]2(C(=O)NCC(C)C)CC(=O)N(Cc3ccccc3)[C@@H]2c2ccc(CO)cc2I)cc1 | 1.27 |
| O=C1N(CCS(=O)(=O)c2ccccc2)c2ccccc2C[C@@]12COC(c1ccc(OCCCO)cc1)=N2 | 1.33 |
| CCOC(=O)C[C@H]1[C@H](OC(=O)c2ccc(-c3ccccc3)cc2)[C@@H](NC(=O)Cc2ccc(OC)cc2)c2cc(OCCCO)ccc2N1C(=O)c1ccc2ccccc2n1 | 0.0896 |
| C=CCNC(=O)[C@@H]1[C@H]2C(=O)O[C@H](c3ccccc3)[C@H](c3ccccc3)N2[C@H](c2ccc(OCCO)cc2)[C@@]12C(=O)Nc1ccccc12 | 1.23 |
| COCCOC(=O)N1C(=O)[C@@]2(c3cc(C#CCNC(N)=O)ccc31)[C@H](c1ccccc1OCCO)N1[C@H](c3ccccc3)[C@H](c3ccccc3)OC(=O)[C@H]1[C@@H]2C(N)=O | 0.874 |
| COC(=O)[C@@]1(Cc2ccc(F)cc2)[C@H]2c3cc(C(=O)N4CCCC4)n(Cc4cccc5ccccc45)c3C[C@H]2CN1C(=O)c1ccccc1 | 1.35 |
| CC(C)CNC(=O)[C@@]1(c2ccc([N+](=O)[O-])cc2)CC(=O)N(CC23CC4CC(CC(C4)C2)C3)[C@@H]1c1ccc(CO)cc1 | 1.19 |
| CC1=C2[C@@H](CCc3ccccc3)OB(O)C[C@@H]2n2c(=O)n(-c3ccccc3)c(=O)n2C1 | 1.04 |
